Source: PubChem BioAssay AID1259245 (Vanderbilt High Throughput Screening Facility, 2017)
Screen size: about 40,000 compounds; about 1,400 (3.5%) were called active.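 Rule for the calls: active = any of four per-well response measures lying three or more SD from its plate-wide compound average, in either direction; inactive = the rest, inconclusive results apart.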 The full list was thinned out, with actives kept by preference.

The compounds below were run against Voltage-dependent calcium channel gamma-2 subunit (Mus musculus) + Glutamate receptor 2 (Rattus norvegicus) (UniProt O88602+P19491) (assay: AMPAR-TARP gamma-2 complex positive or negative modulation – cell-based, membrane potential dye, primary screen (AID 1259245)). Details: HEK293 GluA2+stargazin, membrane potential dye (FDSS), glutamate EC50, at 30 µM, hits were called plate by plate, in both directions; compound max-min signal: compound-alone response (agonism); glutamate slope, % of max: measured here: glutamate response slope, % max.
Sequence of Voltage-dependent calcium channel gamma-2 subunit (Mus musculus) + Glutamate receptor 2 (Rattus norvegicus) (O88602 whole entry, looked up): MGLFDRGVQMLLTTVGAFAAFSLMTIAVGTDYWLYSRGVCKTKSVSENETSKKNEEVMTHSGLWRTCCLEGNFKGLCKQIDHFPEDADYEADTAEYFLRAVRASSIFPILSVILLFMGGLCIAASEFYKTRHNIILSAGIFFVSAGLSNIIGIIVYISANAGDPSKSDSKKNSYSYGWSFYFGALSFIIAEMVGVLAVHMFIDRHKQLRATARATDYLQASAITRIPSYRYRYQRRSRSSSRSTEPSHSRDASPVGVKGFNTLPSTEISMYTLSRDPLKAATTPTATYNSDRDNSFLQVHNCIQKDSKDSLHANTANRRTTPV
Sequence of Voltage-dependent calcium channel gamma-2 subunit (Mus musculus) + Glutamate receptor 2 (Rattus norvegicus) (P19491 whole entry, looked up): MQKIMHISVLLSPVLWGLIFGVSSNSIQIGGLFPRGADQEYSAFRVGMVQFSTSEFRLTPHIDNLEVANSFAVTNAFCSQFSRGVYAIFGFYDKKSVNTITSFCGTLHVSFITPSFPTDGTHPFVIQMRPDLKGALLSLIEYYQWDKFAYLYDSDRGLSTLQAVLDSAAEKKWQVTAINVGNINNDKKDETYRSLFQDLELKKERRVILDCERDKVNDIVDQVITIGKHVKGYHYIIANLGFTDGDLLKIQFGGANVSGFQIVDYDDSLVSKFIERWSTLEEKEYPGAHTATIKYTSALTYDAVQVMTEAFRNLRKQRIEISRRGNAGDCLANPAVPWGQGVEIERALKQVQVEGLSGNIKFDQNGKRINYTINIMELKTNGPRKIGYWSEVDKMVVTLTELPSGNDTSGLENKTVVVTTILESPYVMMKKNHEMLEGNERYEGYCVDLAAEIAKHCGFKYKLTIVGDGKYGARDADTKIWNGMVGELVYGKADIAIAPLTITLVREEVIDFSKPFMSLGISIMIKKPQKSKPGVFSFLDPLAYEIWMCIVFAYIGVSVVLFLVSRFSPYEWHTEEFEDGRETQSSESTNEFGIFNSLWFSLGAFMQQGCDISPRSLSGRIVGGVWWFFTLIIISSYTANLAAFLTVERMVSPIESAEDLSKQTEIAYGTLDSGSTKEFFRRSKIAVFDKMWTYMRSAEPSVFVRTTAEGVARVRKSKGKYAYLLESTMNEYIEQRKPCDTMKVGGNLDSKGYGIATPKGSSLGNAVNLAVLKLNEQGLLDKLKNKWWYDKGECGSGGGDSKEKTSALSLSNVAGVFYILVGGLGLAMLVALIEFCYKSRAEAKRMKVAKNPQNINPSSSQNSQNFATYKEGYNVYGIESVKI

Row | SMILES | compound max-min signal | glutamate response, % of max | glutamate slope, % of max
1 | Cc1ccc2nc(NC(=O)c3ccno3)sc2c1 | 0.16 | 53% (inactive) | 62.5%
2 | CCC(C)c1ccccc1OCC(O)CN (stereo not drawn) | 0.0631 | 21.1% (inactive) | 39.8%
3 | CCOc1ccc(Nc2cc(C)nc3c4c(C)cc(C)nc4nn23)cc1 | 0.205 | 36.4% (inactive) | 58.7%
4 | C=CCNC(=O)NC1CCCCC1N1C(=O)CSC1=O (stereo not drawn) | 0.12 | 10.5% (inactive) | 45.6%
5 | CSc1ccc(CC(=O)Nc2nc(-c3nc4ccccc4s3)cs2)cc1 | 0.102 | 33% (inactive) | 57.3%
6 | O=C(CCCn1nc(-c2ccc(Cl)cc2)ccc1=O)Nc1ccc(F)c(F)c1 | 0.175 | 35.4% (inactive) | 51.5%
7 | O=S(=O)(CCCOc1ccc(F)cc1)NCCCc1ccccc1 | 0.118 | 50.6% (inactive) | 66.1%
8 | Cc1cnc2c(c1NCCc1ccc(S(N)(=O)=O)cc1)c(=O)n(C)c(=O)n2C | 0.167 | 32.2% (active) | 50%
9 | CC(Oc1ccccc1)C(=O)N1CCN(c2ncnc3c2nnn3-c2ccc(Cl)cc2)CC1 (stereo not drawn) | 0.0923 | 46% (inactive) | 58.4%
10 | COc1cccc(NC(=O)c2ccc(=O)n(Cc3cccc(C(F)(F)F)c3)c2)c1 | 0.0915 | 23.5% (inactive) | 41.6%
11 | COc1ccc(-c2ccc(=O)n(CCCC(=O)Nc3ccccc3-c3ccccc3)n2)cc1 | 0.0404 | 21.1% (inactive) | 39%
12 | CCCc1ccc(C(=O)NCC(C)(O)COC)cc1 (stereo not drawn) | 0.117 | 37.6% (inactive) | 59.3%
13 | COc1ccc(OC)c2sc(N(Cc3ccccn3)C(=O)Cc3ccc(S(C)(=O)=O)cc3)nc12 | 0.0642 | 28.9% (inactive) | 45.5%
14 | CC(O)(CNC(=O)NCc1ccc(F)cc1)c1ccc(-c2ccccc2)cc1 (stereo not drawn) | 0.113 | 15.8% (inactive) | 57.2%
15 | COc1cccc(CNC(=O)C(=O)Nc2cc([N+](=O)[O-])ccc2C)c1 | 0.135 | 41.7% (inactive) | 61.5%
16 | CCCC(CCC)C(=O)N1CCN(c2ncnc3c2nnn3-c2ccc(OC)cc2)CC1 | 0.0796 | 50.3% (inactive) | 57.2%
17 | CCN1CC(c2nc3ccccc3n2Cc2ccccc2F)CC1=O (stereo not drawn) | 0.0186 | 31.3% (inactive) | 50%
18 | O=C(NCc1ccc(Cl)cc1)C(=O)NCc1c(F)cccc1F | 0.122 | 54.4% (inactive) | 66.8%

Row | SMILES | compound max-min signal | glutamate response, % of max | glutamate slope, % of max
19 | Cc1ccc2cc(CNc3ccccc3)c(=O)n(CC(=O)Nc3ccccc3C)c2c1 | 0.0993 | 29.6% (inactive) | 44.3%
20 | COC(=O)c1ccc2c(=O)n(Cc3ccc(C(=O)N4CCCCCC4)cc3)c(=S)[nH]c2c1 | 0.108 | 50.5% (inactive) | 81%
21 | Cc1cc(S(=O)(=O)NCC(O)c2ccc(C(F)(F)F)cc2)ccc1F (stereo not drawn) | 0.256 | 28.2% (active) | 41.3%
22 | COc1ccc(C(=O)NCCOc2ccc(-c3ccc(F)cc3)nn2)c(OC)c1 | 0.0424 | 40.3% (inactive) | 60.6%
23 | COC(=O)N1CCC(CNC(=O)c2ccc(F)cc2)CC1 | 0.0851 | 46.6% (inactive) | 66.5%
24 | CCOc1ccc2nc(NC(=O)c3ccc(S(=O)(=O)Nc4cccnc4)o3)sc2c1 | 0.179 | 32% (active) | 55.6%
25 | O=C(c1ccc(Cl)s1)N1CCC(c2ccsc2)CC1 | 0.0754 | 43.8% (inactive) | 57%
26 | COCCCn1c(C(=O)Nc2cccnc2)cc2c(=O)n(C)c(=O)n(C)c21 | 0.306 | 24.6% (active) | 44.9%
27 | CC(C)Oc1ccc(C(=O)Nc2ccc3oc(=O)ccc3c2)cc1 | 0.17 | 41.9% (inactive) | 61.4%
28 | O=C1/C(=C/c2cccnc2)SC(=S)N1c1ccc2c(c1)OCCO2 | 0.116 | 41.7% (inactive) | 65.3%
29 | COc1ccc(S(=O)(=O)NCC(c2ccc(C)cc2)N2CCN(C)CC2)cc1OC (stereo not drawn) | 0.0672 | 37.4% (inactive) | 55.5%
30 | O=C(Nc1c2c(nn1-c1ccc(F)cc1)CSC2)C(=O)N1CCCCCC1 | 0.071 | 32% (active) | 43.4%
31 | O=C(Cc1csc(NC(=O)c2ccc(=O)[nH]c2)n1)NCCC1=CCCCC1 | 0.0625 | 14.3% (inactive) | 44.1%
32 | CCNC(=O)CSc1nc(-c2ccccc2)c(NC(=O)CC2CCCC2)s1 | 0.0584 | 31.3% (inactive) | 44.8%
33 | COc1ccc(C(CNC(=O)c2ccccc2Cl)N2CCOCC2)cc1 (stereo not drawn) | 0.07 | 35.7% (active) | 45.9%
34 | COc1ccc(CCNC(=O)Nc2c[nH]c3ccccc23)cc1 | 0.127 | 40.6% (inactive) | 64.1%
35 | COCC(=O)Nn1cnc2c(cnn2C(C)(C)C)c1=O | 0.121 | -2.09% (active) | 5.77%
36 | O=C(CCCS(=O)(=O)c1ccc(F)cc1)Nc1cccc2c1C(=O)NC2=O | 0.0985 | 41.1% (inactive) | 66.5%
